Here are results for 38 compounds from PubChem BioAssay (EPA / NIEHS).

Several values for one entry are separate records, joined by “and”; a condition that tells them apart may be missing. Equal entries are not always repeated. A structure can be active in one record and inactive in another. Activity calls are given as the source filed them. Rule for the calls: active = hit-call score of the fitted dose curve at least 0.9, where 1 is the maximum; inactive = score below 0.9.

Read-out in the test: Urokinase-type plasminogen activator receptor (uPAR), PLAUR (gene 5329)
Kind of test: BSK_4H_uPAR: BioMAP Diversity Plus: 4H Assay for Urokinase-type plasminogen activator receptor (uPAR) Biomarker Activity (AID 2283030). To be noted: primary human endothelial cells (HUVEC); actives raise or lower the signal. As for the experimental part: BSK_4H is a cell-based, multiplexed-readout assay that uses umbilical vein endothelium, a human vascular primary cell, with measurements taken at 24 hours after chemical dosing in a 96-well plate.BSK_4HAR is an assay component measured in the BSK_4H assay. It measures uPAR antibody related to regulation of gene expression using ELISA technology.Data from the assay component BSK_4HAR was analyzed into 1 assay endpoint. This assay endpoint, BSK_4HAR, was analyzed with bidirectional fitting relative to DMSO as the negative control and baseline of activity. Using a type of binding reporter, gain or loss-of-signal activity can be used to understand changes in the signaling as they relate to the gene PLAUR. Furthermore, this assay endpoint can be referred to as a primary readout, because this assay has produced multiple assay endpoints where this one serves a signaling function. To generalize the intended target to other relatable targets, this assay endpoint is annotated to the cytokine intended target family, where the subfamily is plasmogen activator.
The levels of cell surface (or secreted, indicated by the prefix "s") biomarker endpoints were measured by ELISA. Overt cytotoxicity to cells in confluent adherent cultures (all systems other than the BT system) was assessed by measuring total protein levels using sulforhodamine B (SRB) staining in parallel cultures at the time of biomarker measurements, indicated as SRB endpoints. For proliferation assays for adherent cell types, individual cell types are cultured at sub-confluence and relative cell numbers quantified by SRB staining at time points optimized for each system (48 h: 3C and CASM3C systems; 72 h: BT and HDF3CGF systems; 96 h: SAg system). SRB was performed by staining cells with 0.1% SRB after fixation with 10% TCA and reading wells at 560 nm.Viability and proliferation of PBMC (T cells) was quantified by Alamar Blue reduction for the SAg and BT systems. For PBMC viability (referred to as PBMC Cytotoxicity within the assay endpoint names), cells were plated (75,000/well in a 96-well plate) and then chemical samples added for 1 h before addition of activators, SEB and TSST-1 (20 ng/mL final concentration each). Cells were incubated for 90 h. Then, Alamar Blue (20 uL/well) (Invitrogen, Cat DAL1100) was added for 6 h, and the plates were read with a fluorescence microplate reader at 546/580 nm (excitation/emission). For PBMC proliferation, cells were plated and activated as above but incubated for only 16 h prior to addition of Alamar Blue. Plates were read after 6 h.
With `CCS(=O)(=O)c1cccnc1S(=O)(=O)NC(=O)Nc1nc(OC)cc(OC)n1`, the result was inactive.
On the same count and under the same terms, next, `COP(=S)(OC)Oc1ccc(SC)c(C)c1`: “inactive”.
Take `O=C(O)C(F)(F)C(F)(F)C(F)(F)C(F)(F)C(F)(F)C(F)(F)C(F)(F)F`: the outcome was inactive and the AC50 was 1.49 µM (active).
As for `COc1cc(OC)nc(NC(=O)NS(=O)(=O)c2cc(NC=O)ccc2C(=O)N(C)C)n1`, the result was inactive.
The same measure, in the same setting: next, `CNC(=O)/C=C(\C)OP(=O)(OC)OC`: “inactive”; `O=C(O)CCCOc1ccc(Cl)cc1Cl`: “inactive”.
`O=S1OCC2C(CO1)C1(Cl)C(Cl)=C(Cl)C2(Cl)C1(Cl)Cl` (stereo not given): the AC50 was 30.5 µM (active).
Regarding `Oc1ccc(Cl)cc1Cc1ccccc1`, the half-maximal activity concentration (AC50) is 34 µM (active) [middle of 7 runs].
Take `CCOCN(C(=O)CCl)c1c(C)cccc1CC`: the result was inactive.
For `N#Cc1c(Cl)c(Cl)c(Cl)c(C#N)c1Cl`, the concentration at half-maximal activity (AC50) is 1.81 µM (active).
In the case of `CCC(C)(NC(=O)c1cc(Cl)c(C)c(Cl)c1)C(=O)CCl` (stereo not given), the AC50 is 26.1 µM (active).
With `CC1(c2ccc(Oc3ccccc3)cc2)OC(=O)N(Nc2ccccc2)C1=O` (stereo not given), the AC50 was 16.1 µM (active).
Regarding `CCCN(CCC)c1c([N+](=O)[O-])cc(C(F)(F)F)cc1[N+](=O)[O-]`, the outcome was inactive.
In the case of `O=S(=O)(O)C(F)(F)C(F)(F)C(F)(F)C(F)(F)C(F)(F)C(F)(F)C(F)(F)C(F)(F)F`, the AC50 is 463 nM (active) and 14.2 µM (active); the outcome was inactive.
`O=C(NC(=O)c1c(F)cccc1F)Nc1ccc(OC(F)(F)C(F)OC(F)(F)F)c(Cl)c1` (stereo not given): the result was inactive.
Still for that read-out and setting: next, `O=[N+]([O-])c1c(Cl)c(Cl)c(Cl)c(Cl)c1Cl`: “inactive”; `CCN(CC)C(=O)SCc1ccc(Cl)cc1`: “inactive”.
The same measure, in the same setting: for `CC(C)(C)C(O)C(Oc1ccc(Cl)cc1)n1cncn1` (stereo not given) the value was “inactive”.
With `CC[C@H](C)[C@H]1O[C@]2(C=C[C@@H]1C)C[C@@H]1C[C@@H](C/C=C(\C)[C@@H](O[C@H]3C[C@H](OC)[C@@H](O[C@H]4C[C@H](OC)[C@@H](O)[C@H](C)O4)[C@H](C)O3)[C@@H](C)/C=C/C=C3\CO[C@@H]4[C@H](O)C(C)=C[C@@H](C(=O)O1)[C@]34O)O2` (tested in a mixture with another compound), the AC50 was 8.93 µM (active).
`O=[N+]([O-])/N=C1\NCCN1Cc1ccc(Cl)nc1`: the result was inactive.
Same read-out and setting: next, `CNC(=O)Oc1cccc(N=CN(C)C)c1`: “inactive”.
The same measure, in the same setting: for `CCC(C)Nc1c([N+](=O)[O-])cc(C(C)(C)C)cc1[N+](=O)[O-]` (stereo not given) the value was “inactive”.
With `CCc1ccc(C(=O)NN(C(=O)c2cc(C)cc(C)c2)C(C)(C)C)cc1`, the AC50 is 24.2 µM (active).
For the compound `Clc1ccccc1-c1nnc(-c2ccccc2Cl)nn1`, the result was inactive.
Still for that read-out and setting: for `Cc1cc(C)nc(NC(=O)NS(=O)(=O)c2ccccc2C(=O)OC2COC2)n1` the value was “inactive”; for `COc1nn(CSP(=S)(OC)OC)c(=O)s1`, “inactive”; for `CNC(=O)CSP(=S)(OC)OC`, “inactive”.
`Oc1cc(Cl)ccc1Oc1ccc(Cl)cc1Cl`: the AC50 is 14.7 µM (active) [middle of 4 runs].
Regarding `CCCN(CCOc1c(Cl)cc(Cl)cc1Cl)C(=O)n1ccnc1`, the outcome was inactive.
In the case of `CC(C)N(C(=O)COc1nnc(C(F)(F)F)s1)c1ccc(F)cc1`, the result was inactive.
Turning to `O=C(O)COc1ccc(Cl)cc1Cl`, the outcome was inactive.
On the same count and under the same terms, next, `C[C@H]1[C@H](c2ccc(Cl)cc2)SC(=O)N1C(=O)NC1CCCCC1`: “inactive”.
Regarding `COC(=O)c1ccccc1S(=O)(=O)NC(=O)N(C)c1nc(C)nc(OC)n1`, the result was inactive.
The same measure, in the same setting: next, `COC(=O)c1ccccc1S(=O)(=O)NC(=O)Nc1nc(C)nc(OC)n1`: “inactive”.
On the same count and under the same terms, next, `CNC(=O)Oc1ccccc1OC(C)C`: “inactive”.
For the compound `N#CN`, the result was inactive.
The same measure, in the same setting: for `OCCOc1ccccc1` the value was “inactive”; for `C#CCN1C(=O)COc2cc(F)c(N3C(=O)C4=C(CCCC4)C3=O)cc21`, “inactive”.

In general, AC50 refers to the midpoint of the concentration-response curve, whichever way the signal moves.
